The values that follow come from PubChem BioAssay (NCATS).

Molecules are shown by their SMILES. Activity calls are given as the source filed them. Where a call stands in place of a potency, no number is given. The call rests on the fitted dose curve; in most records, active means well fitted curve in the direction sought with a large enough effect in the signal ratio, with a control signal flat (not every such curve was filed as active); inconclusive means small, poorly fitted or top-dose-only effect, or effect the other way, or a change in a side signal; inactive means no such curve, though single readings can be large or run the other way; the % refers to the signal ratio.

Sequence of Estrogen receptor (Homo sapiens) (P03372 whole entry, looked up): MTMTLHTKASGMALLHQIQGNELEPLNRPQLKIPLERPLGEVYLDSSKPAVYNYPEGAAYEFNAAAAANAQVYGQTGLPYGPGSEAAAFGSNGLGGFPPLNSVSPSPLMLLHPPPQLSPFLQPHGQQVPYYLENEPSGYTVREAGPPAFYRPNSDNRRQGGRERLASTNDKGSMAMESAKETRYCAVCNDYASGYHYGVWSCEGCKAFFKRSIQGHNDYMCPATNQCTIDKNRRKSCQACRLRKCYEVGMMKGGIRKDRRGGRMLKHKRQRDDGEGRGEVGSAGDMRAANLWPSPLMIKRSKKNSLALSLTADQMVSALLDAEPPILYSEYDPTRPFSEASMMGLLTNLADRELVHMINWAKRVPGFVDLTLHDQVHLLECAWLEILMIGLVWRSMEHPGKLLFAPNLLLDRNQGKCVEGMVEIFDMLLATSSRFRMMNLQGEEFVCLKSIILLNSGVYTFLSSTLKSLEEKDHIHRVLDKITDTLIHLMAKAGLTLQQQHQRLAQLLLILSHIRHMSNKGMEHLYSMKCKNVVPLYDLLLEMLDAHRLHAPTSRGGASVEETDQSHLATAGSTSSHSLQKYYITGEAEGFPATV

The experiment concerns the target Estrogen receptor (Homo sapiens) (UniProt P03372). As to the kind of experiment: qHTS assay for small molecule antagonists of estrogen receptor alpha signaling (AID 588513). The settings on record: ER-alpha-UAS-bla HEK293, beta-lactamase ratio, antagonist mode; series mostly up to 76.9 µM. An excerpt: NIH Chemical Genomics Center [NCGC]
U.S. Environmental Protection Agency [EPA]
National Institutes of Environmental Health Sciences [NIEHS]
National Toxicology Program [NTP]
Estrogen receptor alpha (ER-alpha) is an important member of nuclear hormone receptors. ER-alpha plays important role in breast cancer as well as in other women's health issues. The majority of breast cancers is estrogen receptor (ER) positive and depends on estrogen for growth. There is also growing concern for some of environmental chemicals which may contribute the increasing the incidence of breast cancer. Therefore, it is important to understand the effect of environmental chemicals in ER-alpha signaling pathway.
NCGC Assay Protocol Summary
Using a beta-lactamase reporter-gene under control of the ER response element, a cell-based assay [ER-alpha-UAS-bla GripTiteTM cell-Based Assay from Invitrogen] was used to measure ER-alpha signaling pathway in antagonist mode. ER-alpha-UAS-bla-GripTite HEK 293 cells were used with assay medium containing 2% charcoal/dextran treated FBS, 0.1 mM NEAA and 1 mM sodium pyruvate. Cells were cultured in this assay medium overnight in the flasks before the assay. The assay was performed in clear bottom black Greiner 1536-well plates. 17-beta-estradiol was used as a positive control in the screen. Library compounds were measured for their ability to inhibit the reporter gene activity. Compounds were screened in a titration series in 1536-well format. […] Data was normalized relative to 17-beta-estradiol control (0.5nM, 100%), and DMSO only wells (basal, 0%). Concentration-response titration points for each compound were fitted to the Hill equation yielding concentrations of half-maximal inhibition (IC50) and maximal response (efficacy) values.
qHTS protocol for ER-alpha beta-lactamase assay in antagonist mode
[Step] [Parameter] [Value] [Description]
1. Reagent; 5 uL; 5000 cells/well
2. Incubation; 37 C for 4 hrs
- Dose response, Start 38uM, 1:2 dilutions with duplicates
- Two columns with 38 and 19uM (final) concentration.
5. Agonist (Stimulator); 1uL; 17-beta-estradiol at 0.5nM (final) concentration
6. Incubation; 37 C for 18 hrs
7. Detection reagent; 1 uL of CCF4-dye
8. Incubation; RT for 2 hrs
9. Detection; Fluorescence; Envision plate reader or Acumen plate reader
A general note: In qHTS, concentration-response curves come from the screen itself.
Take `O=C(N[C@H](CO)[C@H](O)c1ccc([N+](=O)[O-])cc1)C(Cl)Cl`: the Potency result is “inactive”.

On to `CC1=NN(c2ccccc2)C(=O)C1`, for which the Potency entry is “inactive”. For `S=P(N1CC1)(N1CC1)N1CC1`, the Potency entry was “inactive”. As for `Cc1noc(NS(=O)(=O)c2ccc(N)cc2)c1C`, the entry is “inactive”. For `CC[C@H](C)C(=O)O[C@H]1C[C@@H](C)C=C2C=C[C@H](C)[C@H](CC[C@@H]3C[C@@H](O)CC(=O)O3)[C@H]21`, the Potency result is “inactive”. As to `COc1ccc2cc3[n+](cc2c1OC)CCc1cc2c(cc1-3)OCO2`, the Potency entry is “inactive”. For the molecule `C[C@]12C=CC(=O)C=C1CC[C@@H]1[C@@H]2C(=O)C[C@@]2(C)[C@H]1CC[C@]2(O)C(=O)CO`, the Potency entry was “inactive”.

In the case of `NNC(=O)c1ccncc1`, the Potency entry was “inactive”. As for `Cc1nnc(NS(=O)(=O)c2ccc(N)cc2)s1`, the entry is “inactive”; as for `N=C(N)c1ccc(OCCCCCOc2ccc(C(=N)N)cc2)cc1`, “inactive”; as for `O=C(O)c1cc(=O)[nH]c(=O)[nH]1`, “inactive”.

`CC(=O)Oc1ccccc1C(=O)Nc1ncc([N+](=O)[O-])s1`: the Potency entry was “inactive”.

On to `NC(N)=NC(N)=NCCc1ccccc1`, for which the Potency result is “inactive”. As for `OC(Cn1cncn1)(Cn1cncn1)c1ccc(F)cc1F`, the entry is “inactive”.

On to `CN(C)c1ccc(C(=C2C=CC(=[N+](C)C)C=C2)c2ccc(N(C)C)cc2)cc1`, for which the Potency was 28.2 µM [inconclusive] (active). For `Cc1ncc([N+](=O)[O-])n1CCO`, the Potency result was “inactive”.
